In ChEMBL document CHEMBL4513216, “Probing the Open Global Health Chemical Diversity Library for Multistage-Active Starting Points for Next-Generation Antimalarials” (ACS Infect Dis, 2020):
In all, about 69,000 compounds went through this assay and about 8,600 (12%) showed an effect of 50% or more. Many of the other results were omitted from the sample, so strong results are more common in it than they were.

System: Plasmodium berghei
Test: Screen against P. berghei liver stage (PbLuc), transformed with Luciferase, at 10uM
Type: functional, HepG2
Details: tested at 10 uM

Compound	INHIBITION
c1csc(CN2Cc3nc(CN4CCCC4)oc3C2)c1	33.5%
O=C(c1cnccn1)N1CCC2(CCN(Cc3ccsc3)C2)CC1	23.3%
Cc1ccc(NC2CCN(C(=O)COc3cccc(F)c3)CC2)nn1	4.52%
Cc1ccc(CNCc2nnc3n2CC(C(F)(F)F)CC3)o1 (stereo not drawn)	65.9%
O=C(CC[C@@H]1CCCN2CCCC[C@H]12)N1CCC(c2nnc[nH]2)CC1	-9.8%
CC(=O)Nc1ncc(S(=O)(=O)Nc2cccc(O)c2)s1	13.5%
Cc1cccc(Nc2noc3c2CN(C(=O)c2ccn(C)n2)CC3)c1C	-14.225%
Cc1nn(C)c(C)c1NC(=O)c1cccc(CN2CC[C@H](O)C2)c1	56.6%
CC(=O)NCCCn1ncc2c(C)cccc21	35.8%
O=C(c1cc2c(s1)CCC2)N1CCN(c2cnccn2)CC1	-8.66%
COc1ccccc1CN1CC[C@]2(C[C@@H](OCC(=O)N(C)C)CO2)C1	24.9%
COc1ccc(CN2CCC3(CCN(c4cccnc4)C3=O)C2)cc1 (stereo not drawn)	8.67%
O=C(NCCCNC(=O)c1ccc(F)cc1F)c1cccc(O)c1	-2.61%
CN(CCc1ccccn1)C(=O)CCC1CCCN(c2ccncc2)C1 (stereo not drawn)	26.8%
N[C@H]1CN(C(=O)c2ccc(Cl)cc2O)C[C@@H]1C1CC1	61%
Cc1ccc2c(c1)CN(C(=O)c1cccs1)C(CN(C)C)CO2 (stereo not drawn)	-10.5%
COCc1nc(N2CCC(CCO)CC2)c2cnn(C)c2n1	14.3%
CCN(CC(C)C#N)C(=O)CNc1ccc(F)c(C)c1 (stereo not drawn)	-48.4%
O=C1CCSCC(C(=O)N2CCCCC2)N1 (stereo not drawn)	-18.3%
COc1ccc(CNCC2CNc3ccnn3C2)cn1 (stereo not drawn)	25.1%
CCN1CC2(CCN(C(=O)c3nc4cc(C)ccn4c3F)CC2)CC1=O	7.65%
CN1CCN(C)C2(CCN(Cc3ccsc3)CC2)C1=O	5.04%
O=C(NCCn1cccn1)c1nnc2ccccc2n1	68.5%
O=C(NC1(c2nc(C3CC3)no2)CCCCC1)c1ccncc1	-3.19%
COc1ccc(C2=CCN(C(=O)CN(C)S(C)(=O)=O)CC2)cc1	-11.4%

Compound	INHIBITION
O=C(c1cc(C2CC2)[nH]n1)N1CCN(Cc2ccncc2)CC1	-0.113%
Cn1ncc2c1C(COCC1CC1)CN(C(=O)c1cscn1)C2 (stereo not drawn)	34.6%
O=C(NC1CCCC1)C1(Cc2cc(C3CCOC3)no2)CCNCC1 (stereo not drawn)	26.7%
O=C(CCNC(=O)c1ccoc1)Nc1cc(F)ccc1F	24.8%
CN1CC2(CCCN(Cc3ccccc3OCC(=O)O)C2)OC1=O (stereo not drawn)	1.37%
N#Cc1ccnc(N2CCC(NCCN3CCCC3)CC2)c1	57.3%
CN(C)C(=O)NCc1nnn2c1CN(CC1CCOCC1)CCC2	-51%
Cc1nnc(C2Cc3ccccc3CN2Cc2nc(C(C)C)no2)o1 (stereo not drawn)	-10.1%
CC(C)(C)c1ccc(C(=O)NCCCNC(=O)c2cnccn2)cc1	-23.45%
O=C(NCc1cccnc1)[C@@H]1CC[C@@H]2[C@@H](CCN2c2ncccn2)O1	96.3%
COc1ccccc1C(C)CNC(=O)c1c(C)nn(C)c1OC (stereo not drawn)	0.705%
Cc1cc(C(=O)NC2(c3ccc(Br)cc3)CC2)n(C)n1	47%
O=C(NCCNc1ccc(C(F)(F)F)cn1)c1ccc(F)cc1Cl	3.73%
CCCC(=O)N1CCC(c2cc[nH]n2)C1 (stereo not drawn)	17.4%
O=C(c1cccnc1)N1C[C@H]2CC[C@@H](C1)N(Cc1cc(F)ccc1F)C2	19.2%
CCn1cc2c(n1)C(COC)CN(Cc1ccoc1)C2 (stereo not drawn)	58.7%
COc1ccccc1NC(=O)NCCCC(=O)Nc1cn[nH]c1	-12.1%
Cc1nn(C)c(C)c1NC(=O)Nc1cccnc1N1CCCC1	54.3%
CCn1cc(CNC(=O)CCn2ncc3c(Cl)cccc32)cn1	54.9%
COc1cccc(CC(=O)NCC(Cc2ccc(F)cc2)C(N)=O)c1 (stereo not drawn)	8.99%
O=C(COCC1CC1)Nc1ncn(CC(=O)N2CCCCCC2)n1	-32.4%
OCC1CCC2(CC1)CN(Cc1ccccc1F)Cc1ccccc1O2 (stereo not drawn)	53.5%
CC(C)(C)c1ccc(OCc2nc3c(c(=O)[nH]2)CCNC3)cc1	-13.3%
CC1=C(c2ccc(C(C)C)cc2)S(=O)(=O)N=C1N1CCc2ccccc21	49%
O=C1NC2(CCN(Cc3ccoc3)CC2)CC1c1ccncc1 (stereo not drawn)	32.4%

Compound	INHIBITION
Cc1ncc(-c2ccnc(SCCN)n2)c(-c2ccco2)n1	42.6%
COCCC(=O)N1CCC(c2nc(O)cc(-c3ccncc3)n2)C1 (stereo not drawn)	-0.902%
CN1CCC(NC(=O)Nc2cnn(-c3ccccc3Cl)c2)C1=O (stereo not drawn)	37.7%
COCC[C@]1(O)CCN(Cc2ccccn2)C[C@H]1C	18.4%
Cc1nc(C)n(CC2CCCN2Cc2nc3ccccc3s2)n1 (stereo not drawn)	33.8%
Cc1ccccc1-n1cc(-c2ccnc(N3CCCC(CN)C3)n2)cn1 (stereo not drawn)	-29.6%
CN(CC(O)C(F)(F)F)C(=O)Nc1cccc(N2CCCC2)c1 (stereo not drawn)	-16.4%
CCS(=O)(=O)N1CCC2(COCc3cnc(N4CCOCC4)nc32)C1 (stereo not drawn)	-50.9%
CN(C)Cc1noc2c1CN(C(=O)c1ccncc1)CC2	39.4%
CC(C)Nc1nc2c(c(NC3CC3)n1)CN(C(=O)c1ccsc1)CC2	79.2%
Cc1nnc(N2C[C@H](OCCCn3cccn3)[C@H]3OCCC[C@H]32)s1	43.9%
CCC(=O)N1CCC[C@]2(C(=O)N(C)C)CN(c3ccccn3)C[C@@H]2C1	34.2%
CCCn1c(C)c(CC(=O)NC(C)CO)c2c1CC(C)(C)CC2=O (stereo not drawn)	18.6%
Cc1nsc(N2CCN(Cc3cccc(F)c3)CC2)n1	57.6%
CNC(=O)[C@@H](c1ccccc1OC)N1CCC[C@H]1C(=O)NC(C)(C)C	-22.4%
COc1ccc(CCN2CCCC(CN(C)Cc3ccc(C)o3)C2)cc1 (stereo not drawn)	70.6%
Cc1ccc(N2CCC3(CC2)CCN(C2CCOCC2)CC3)nn1	58.7%
CC(C)CCN1C[C@@H]2C[C@H](C(=O)N3CCCC3)[C@H](C1)O2	10.6%
CCSCCNc1cc(C)nc2c(C)c(C)nn12	39.9%
Clc1ccc(OCCCN2CCOC(Cn3cncn3)C2)cc1 (stereo not drawn)	66.2%
Cc1ncsc1C(=O)OCC1CCN(c2ccccc2)C1 (stereo not drawn)	89.4%
Cn1c(=O)c2cc(C(=O)NCc3ccncc3)ccc2n(C)c1=O	-4.82%
Fc1ccc(-c2n[nH]cc2-c2ccnc(NCCN3CCCC3)n2)cc1	35.3%
CC(C)(C)C(CCO)NC(=O)Nc1ccccc1 (stereo not drawn)	43.7%
Cc1csc2c(C3CCCN(C(=O)CCCn4cncn4)C3)nc(C)n12 (stereo not drawn)	-1.16%

Compound	INHIBITION
Cc1noc([C@@]23CCO[C@@H]2CCN(CC2CCOCC2)C3)n1	17.3%
Cc1nnc(N2CCCC2)c(C(N)=O)c1C	6.24%
COCC1c2c(cnn2CC2CC2)CCN1Cc1ccc(OC)cc1 (stereo not drawn)	53.1%
Cc1ccccc1CN1C[C@H]2CC[C@@H](C1)N(CC1CCC1)C2=O	28.3%
Clc1ccccc1C1(c2ccnc(CC3CC3)n2)CCNCC1	43.5%
CCOC(=O)c1sc(NC(=O)C(C)C)c(C#N)c1C	38%
COc1ccc(CN(Cc2nc(C)no2)C2CCCCC2)cc1OC	14.4%
Cc1cnn(C2CN(Cc3ccc4c(c3)OCCO4)C2)c1	57.5%
CC1CN(C(=O)c2cnn(-c3ccccn3)c2C(C)C)CC(C)(C)O1 (stereo not drawn)	51.5%
Cc1ccc(C(=O)NS(=O)(=O)c2ccccc2Br)c(=O)[nH]1	44.1%
Cc1ccc(C)c(NCc2nc3n(n2)CCCCC3)c1	17.6%
CNC(=O)c1ccc(C2CN(C(=O)COC)CCO2)nc1 (stereo not drawn)	-26.8%
N#Cc1cn(C2CC2)c(=O)n(CC(O)c2ccc(Cl)cc2)c1=O (stereo not drawn)	9.1%
CCN(Cc1nc(C)no1)C(=O)C1CC(=O)N(Cc2ccccn2)C1 (stereo not drawn)	-14.1%
CN(C)C(=O)c1cn[nH]c1C1(C)CCN(c2ncccn2)CC1	12.45%
COc1ccc(CN2CCOC3(CCCN(c4cnccn4)C3)C2)cc1 (stereo not drawn)	44.2%
Cc1ccc(CN2CCn3c(CNC(=O)c4cccn4C)cnc3C2)s1	54.7%
COc1ccc(C)nc1NC(=O)Cc1c(C)nn(C)c1C	41.6%
CCCc1cc(NCCCC2CCOC2)n2nccc2n1 (stereo not drawn)	-7.65%
Cc1nccc([C@@H]2C[C@@H]3CCN(Cc4cccs4)C[C@H]3O2)n1	-32.6%
COc1c(CNC(c2ccccc2F)c2nccn2C)c(C)nn1C (stereo not drawn)	2.95%
O=C(c1c2c(N3CCCC3)ncnc2n2ccccc12)N1CCOCC1	36.2%
CSc1cccc(CN2CCC(CCC(=O)Nc3ccccc3)CC2)c1	47.7%
